Screening data deposited in PubChem BioAssay by The Scripps Research Institute Molecular Screening Center.
FBW7 act: FBW7 E3 ligase activators, primary screen, biochemical, AlphaScreen, human. AlphaScreen FBW7–phospho-cyclin E peptide binding, activator screen. normalized activity (activation), % at 26.1 µM. actives 0.13% (n = 650,000); in the data active = normalized activity above about 1.9%;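 also: purified mutant Fbw7 with reduced substrate affinity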
GPR151 ag: activators of human GPR151, primary screen, cell-based, PathHunter beta-arrestin, luminescence | activation, % at 11.2 µM | G-protein coupled receptor 151 (Homo sapiens), Q8TDV0 | actives 1% (n = 650,000) | PathHunter beta-arrestin GPR151 cells; in the data active = activation above about 4.9%
MITF inh: MITF inhibitors, primary screen, biochemical, AlphaScreen, human; Microphthalmia-associated transcription factor (Homo sapiens), O75030; AlphaScreen MITF homodimerization, bead proximity signal; inhibition, % at 2.6 µM; actives 0.91% (n = 650,000); in the data active = inhibition above about 50%
Target sequence (O75030 whole entry, looked up): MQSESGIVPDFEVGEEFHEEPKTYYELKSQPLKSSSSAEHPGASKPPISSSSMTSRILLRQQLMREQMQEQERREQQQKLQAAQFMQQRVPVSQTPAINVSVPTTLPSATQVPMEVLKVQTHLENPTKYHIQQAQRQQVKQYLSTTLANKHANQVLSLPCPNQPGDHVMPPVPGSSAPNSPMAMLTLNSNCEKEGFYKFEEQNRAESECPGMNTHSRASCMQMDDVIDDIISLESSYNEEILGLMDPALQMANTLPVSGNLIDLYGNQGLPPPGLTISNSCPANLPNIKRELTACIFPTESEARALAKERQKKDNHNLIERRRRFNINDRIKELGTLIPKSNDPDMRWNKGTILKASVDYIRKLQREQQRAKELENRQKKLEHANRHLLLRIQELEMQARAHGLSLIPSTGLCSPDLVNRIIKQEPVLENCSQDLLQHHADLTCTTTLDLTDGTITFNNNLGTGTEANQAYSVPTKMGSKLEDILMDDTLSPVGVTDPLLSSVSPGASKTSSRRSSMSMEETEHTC
TEAD-YAP block: TEAD-YAP interaction inhibition, primary screen, TEAD-YAP interaction inhibitor project, luminescence, HEK-TIYL cells; actives 1.4% (n = 640,000); TEAD-Gal4/YAP UAS-luciferase luminescence; inhibition, % at 9.12 µM; AID 1259422, 2018; in the data active = inhibition above about 32%
GPR151 confirm: GPR151 activators, triplicate retest, confirmation, cell-based, PathHunter beta-arrestin, luminescence. activation, % at 11.2 µM. AID 1508609, 2020. GPR151 PathHunter beta-arrestin cells, 90 min; % of EA-reagent control over plate median. shares compounds with GPR151 ag. 6,700 tested, under 10 active;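 active = mean percent activation across replicates above the confirmation screen cutoff of 4.91%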
GPR119 ag: GPR119 activators in beta-arrestin cells, counter-screen for GPR151 activator project, cell-based, PathHunter beta-arrestin, luminescence, triplicate; shares compounds with GPR151 ag; 90 min; 0 = compound-well median, 100 = enzyme-acceptor control; activation, % at 11.2 µM; actives 0.3% (n = 6,700); AID 1508611, 2020;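 active = mean percent activation in the counterscreen above 29.09%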;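 also: counterscreen on off-target GPR119 to flag nonselective hits from the GPR151 activator screen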
A number is an active result; n = inactive; x = no result shown. Hits are enriched below; roughly 3.5% of the tested compounds scored in any of these assays.

SMILES	FBW7 act	GPR151 ag	MITF inh	TEAD-YAP block	GPR151 confirm	GPR119 ag
Cc1ccc(S(=O)(=O)NCc2ccccc2)cc1	n	n	n	x	x	x
CN1CCN(Cc2ccc(-c3ccccc3Cl)o2)CC1CCO (stereo not given)	n	14	n	n	n	n
COc1ccc(NC(=O)CCS(=O)(=O)c2ccc3c(c2)SCC(=O)N3)cc1Cl	n	5.2	n	n	n	n
O=C(CN1CCN(Cc2ccc(Cl)cc2)C1=O)NCc1ccccc1Cl	n	n	n	n	x	x
CC(C)(C)c1ccc(C(=O)NC(=S)Nc2cc(-c3nc4ncccc4o3)ccc2Cl)cc1	n	5.1	n	n	n	n
O=C(O)c1cc(S(=O)(=O)Nc2ccc(O)cc2)ccc1O	n	n	n	n	x	x
CCOc1ccc(NC(=O)c2ccc([N+](=O)[O-])cc2Cl)cc1	n	6.4	n	n	n	n
CC1CN(CCCCOc2ccc(Cl)cc2)CC(C)O1 (stereo not given)	n	n	n	n	x	x
O=C(NC(NCCOC12CC3CC(CC(C3)C1)C2)(C(F)(F)F)C(F)(F)F)c1ccc(Cl)cc1	n	n	n	n	x	x
COc1ccc(NS(=O)(=O)c2ccc(N/C=C\C(=O)c3ccccc3)cc2)nn1	n	7.2	n	n	n	n
O=C1/C(=C\N2CCCC2)c2ccccc2C(=O)N1c1ccccc1	n	5.0	n	n	n	n
COc1ccc(S(=O)(=O)N2CCN=C2SCc2ccccc2Cl)cc1	n	n	n	n	x	x
Cc1ccc2c(c1)N(CC(=O)Nc1ccc(Cl)cc1)C(=O)C(C)O2 (stereo not given)	n	22	n	n	n	n
CCc1ccccc1NS(=O)(=O)c1ccc2c(c1)OCCN2C	n	n	n	n	x	x
COC(=O)COc1ccc(/C=C2/C(=O)N(C)C(=S)N2CC(=O)OC)cc1OC	n	n	n	n	x	x
COc1cc(Br)c(/C=C2\C(=O)N(c3ccccc3)N=C2C)cc1OC	n	n	n	n	x	x
COc1cccc(C2=N/C(=C\c3cn(C(C)=O)c4ccccc34)C(=O)O2)c1	n	7.5	n	n	n	n
Cc1cc(C(=O)N/N=C\c2cc(C(C)(C)C)ccc2O)n[nH]1	n	n	n	n	x	x
CNCC(O)Cn1ccc2ccccc21 (stereo not given)	n	n	n	n	x	x
O=C(CCCC(=O)OCC(=O)c1ccccc1)Nc1ccccc1	n	n	n	n	x	x
CCc1ccc(N(CC(=O)N2CCC(C(N)=O)CC2)S(C)(=O)=O)cc1	n	n	n	n	x	x
CCc1ccc(OCC(=O)Nc2ccc(C(=O)OCCOC)cc2)cc1	n	n	n	n	x	x
CCOc1ncccc1C(=O)NC1(C)CCS(=O)(=O)C1 (stereo not given)	n	6.2	n	n	n	n
Cc1cc(OCC(=O)NN2CCOCC2)ccc1[N+](=O)[O-]	n	5.0	n	n	n	n
CCC(C(=O)OC)n1cnc2scc(-c3cccc([N+](=O)[O-])c3)c2c1=O (stereo not given)	n	15	n	n	n	n
SMILES	FBW7 act	GPR151 ag	MITF inh	TEAD-YAP block	GPR151 confirm	GPR119 ag
CCOc1ccccc1N1C(=O)NC(=O)/C(=C/c2ccco2)C1=O	n	n	n	n	x	x
COc1ccc(-n2cc(C(=O)Nc3cccc(Cl)c3)c3ccccc3c2=O)cc1	n	n	n	n	x	x
CC1=C(C(=O)OCCOc2ccccc2)C(c2coc3ccc(Cl)cc3c2=O)C2=C(CCCC2=O)N1 (stereo not given)	n	n	n	n	x	x
O=C(Nc1nc(-c2ccncc2)cs1)c1ccccc1I	n	6.3	n	n	n	n
COc1ccc(OC)c(CN2CCC(C(N)=O)CC2)c1	n	n	n	n	x	x
Cn1c2ccccc2c(=O)c2c(=O)n(CCc3ccccc3)c(-c3ccco3)nc21	n	9.4	n	n	n	n
